Tau ThT inhib = tau fibrillization inhibition (ThT binding); P10636; recombinant tau K18 P301L, heparin-induced fibrillization, ThT fluorescence; Potency, µM (titrated, usually from 57.4 µM), for the others: at the highest dose activity, negative = inhibition, most hits filed as inhibitors; 270,000 compounds, 2.1% hits; further: nearly all actives have a fitted effect of over 55% in size
Target sequence (P10636 561-689 P618L limits assumed): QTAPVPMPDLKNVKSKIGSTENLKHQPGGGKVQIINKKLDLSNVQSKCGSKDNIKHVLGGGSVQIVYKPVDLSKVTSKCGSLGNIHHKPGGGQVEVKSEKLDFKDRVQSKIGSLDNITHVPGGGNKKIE
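Fibril formation assay: tau K18 P301L at 15 uM with trace Alexa 594 label, heparin inducer 20 uM, pH 7 sodium acetate buffer, 37 C for 6 hr; endpoint ThT signal.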
NPSR antag = antagonists of human neuropeptide S receptor cAMP signaling | CHO-NPSR cells, cAMP TR-FRET, antagonist mode | Potency, µM (highest dose often 38.3 µM), for inactives: top-dose activity change, negative = inhibition, hits mostly inhibitors | AID 1461 | Q6W5P4 | 220,000 compounds, 1% hits; further: nearly all actives have a fitted effect of over 50% in size
Target sequence (Q6W5P4 whole entry, looked up): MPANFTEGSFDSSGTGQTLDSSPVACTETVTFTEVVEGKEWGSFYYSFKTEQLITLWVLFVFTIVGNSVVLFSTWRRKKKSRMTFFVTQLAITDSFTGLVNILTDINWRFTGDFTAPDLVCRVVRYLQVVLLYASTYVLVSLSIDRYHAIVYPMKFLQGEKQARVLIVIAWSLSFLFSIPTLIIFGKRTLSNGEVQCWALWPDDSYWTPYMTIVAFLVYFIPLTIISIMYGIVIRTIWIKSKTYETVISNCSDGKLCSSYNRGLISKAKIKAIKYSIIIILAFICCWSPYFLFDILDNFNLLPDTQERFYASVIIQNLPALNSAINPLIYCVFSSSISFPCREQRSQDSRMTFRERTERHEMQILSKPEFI
KinaseGlo FLuc = Kinase-Glo luciferase inhibition (counter-screen); Kinase-Glo luciferase, ATP luminescence, 8 min; Potency, µM (series often up to 38.3 µM), for the others: at the highest dose activity change, negative = inhibition, hits mostly inhibitors; 200,000 compounds, 0.28% hits; further: nearly all actives have a fitted effect of over 60% in size
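Compound is pinned into ATP-containing buffer (10 uM ATP, imidazole pH 7.2, 7 mM MgCl2). Kinase-Glo luciferase reagent is then added. Light output is recorded following an 8-min room-temperature incubation.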
Tau fluor cs = counter-screen for tau fibril formation inhibitors; tau K18 P301L Alexa594 fluorescence, heparin fibrillization; Potency, µM (top dose mostly 57.7 µM), inactives show top-dose activity change, negative = decrease; 280,000 compounds, 0.93% hits; AID 1463; further: nearly all actives have a fitted effect of over 55% in size
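Human tau K18 P301L (15 uM unlabeled, 0.24 uM Alexa 594-labeled) in 100 mM sodium acetate pH 7 with 20 uM heparin, 6 hr at 37 C. ThT 30 uM added, 1 hr ambient; Alexa 594 FP and total fluorescence read at 555/632 nm.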
Tau FP inhib = tau fibrillization inhibition (FP). P10636. K18 P301L tau heparin fibrillization, Alexa594 FP, 6 h. Potency, µM (series often up to 57.7 µM), for inactives: at the top dose activity, negative = inhibition, most hits filed as inhibitors. 280,000 compounds, 0.39% hits; further: nearly all actives have a fitted effect of over 55% in size
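Compound effects on tau fibrillization are measured by Alexa 594 fluorescence polarization (ex 555, em 632 nm). K18 P301L tau is used at 15 uM with 0.24 uM labeled tracer, and 20 uM heparin induces aggregation over 6 hr at 37 C.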
An asterisk follows results filed as active; [ ] = another dose, or the depositor's remark. Compounds with a hit are over-represented: about 3.3% of the library has one in this group of screens. The call rests on the fitted dose curve; in most records, active means well fitted curve in the direction sought with a large enough effect; inconclusive means small, poorly fitted or top-dose-only effect, or another doubt; inactive means no such curve, though single readings can be large; an effect the other way counts as inactive or inconclusive. On the % scale 0 is the no-effect control and ±100 the full control effect; potency means the concentration at half of the fitted maximal effect.

What do the screens show for `O=C(NCCc1ccccc1)c1ccc2c(c1)N(Cc1ccc(Cl)cc1)C(=O)CS2`?
Tau ThT inhib: 0.2%; Tau fluor cs: inconclusive; Tau FP inhib: -13.3%

How did CC(C)C[C@H](NC(=O)c1nc[nH]c1C(=O)N[C@@H](CCCCNC(=O)OC(C)(C)C)C(=O)OC(C)(C)C)C(=O)OC(C)(C)C do in these assays?
Tau ThT inhib: -13.8%; NPSR antag: 10µM*; Tau fluor cs: -13.6%; Tau FP inhib: -13.4%

How did CC(=O)c1ccc(N2CCN(C(=O)c3cc4ccc5cccnc5c4[nH]3)CC2)cc1 do in these assays?
Tau ThT inhib: inconclusive; Tau fluor cs: -8.2%; Tau FP inhib: -4.5%

Results for Cc1ccccc1N/N=C/c1sc(=O)n(Cc2cccc(C(=O)O)c2)c1Cl ?
Tau ThT inhib: 28.2µM*; NPSR antag: -47.9%; Tau fluor cs: inconclusive; Tau FP inhib: -7.1%

Results for Cc1noc(NS(=O)(=O)c2ccc(N/C=C\C(=O)c3cccc4ccccc34)cc2)c1C ?
Tau ThT inhib: 10µM*; NPSR antag: -32.4%; KinaseGlo FLuc: 1.2%; Tau fluor cs: -16.1%; Tau FP inhib: -5.1%

Results for O=C(NCc1ccc(F)cc1)c1cnc(N2CCCCC2)c2ccccc12 ?
Tau ThT inhib: -11.4%; Tau fluor cs: -18.8%; Tau FP inhib: -7.3%

Results for CN(C)CCNC=C(C(=O)Nc1ccc(Cl)cc1Cl)C(=O)Nc1ccc(Cl)cc1Cl ?
Tau ThT inhib: 2.7%; NPSR antag: 5.8%[46.1 µM]; KinaseGlo FLuc: 2.1%; Tau fluor cs: inconclusive; Tau FP inhib: 10µM*

What do the screens show for `O=C(O)CCN1C(=O)C(=C2CCCCCC2)SC1=S`?
Tau ThT inhib: -9.7%; NPSR antag: -16.0%[46.1 µM]; KinaseGlo FLuc: 0.6%; Tau fluor cs: -2.0%; Tau FP inhib: -5.8%

How did CCN(C(=O)COc1cccc2cccnc12)C1CCS(=O)(=O)C1 (stereo not drawn) do in these assays?
Tau ThT inhib: 25.1µM*; NPSR antag: -1.0%; KinaseGlo FLuc: 3.0%; Tau fluor cs: -27.7%; Tau FP inhib: inconclusive

How did COc1ccc(Nc2nc(N)nc(CSc3nc4cc(OC)ccc4s3)n2)cc1 do in these assays?
Tau ThT inhib: inconclusive; Tau fluor cs: 14.1µM*[quencher]; Tau FP inhib: -1.6%

How did COc1ccc(CCNC(=O)CCc2c(C)nc3cc(-c4ccccc4)nn3c2C)cc1OC do in these assays?
Tau ThT inhib: inconclusive; Tau fluor cs: -22.2%; Tau FP inhib: 4.3%

What do the screens show for `CN1C(=CC=C2C=C(I)C(=O)C(I)=C2)C(C)(C)c2ccccc21`?
Tau ThT inhib: 2.24µM*; NPSR antag: inconclusive; Tau fluor cs: 0.708µM*[fluorescent]; Tau FP inhib: inconclusive

Results for c1cc(-c2cccs2)nc(-c2cccs2)c1 ?
Tau ThT inhib: inconclusive; NPSR antag: 6.0%; KinaseGlo FLuc: -5.8%; Tau fluor cs: -24.5%; Tau FP inhib: inconclusive

What do the screens show for `Cc1nc2ncnn2c(C)c1CCC(=O)N1CCN(c2ccccc2)CC1`?
Tau ThT inhib: 4.9%; Tau fluor cs: 0.0%; Tau FP inhib: 4.2%

What do the screens show for `Cc1cccc(C2=NN(c3ccccc3)[C@H](CO)[C@H]2c2ccc(Cl)cc2)c1`?
Tau ThT inhib: inconclusive; KinaseGlo FLuc: 1.8%[39.9 µM]; Tau fluor cs: 11.2µM*[quencher]; Tau FP inhib: inconclusive

Results for CCCC(=NCCc1c(C)[nH]c2ccccc12)C1=C(O)CC(c2ccccc2)CC1=O (stereo not drawn) ?
Tau ThT inhib: inconclusive; NPSR antag: -58.2%; KinaseGlo FLuc: 0.2%; Tau fluor cs: inconclusive; Tau FP inhib: 6.6%

How did O=C(O)c1ccc(/C=C2\SC(=S)N(Nc3ccccc3)C2=O)cc1 do in these assays?
Tau ThT inhib: inconclusive; NPSR antag: -1.6%; Tau fluor cs: inconclusive; Tau FP inhib: -17.5%

What do the screens show for `COc1ccc(C(=O)/C=C/c2ccccc2)c(O)c1`?
Tau ThT inhib: inconclusive; NPSR antag: -34.1%; KinaseGlo FLuc: 1.1%; Tau fluor cs: 1.0%; Tau FP inhib: 14.1%

Results for COc1ccc(OC)c(N2C(=O)C(Cl)=C(N3CCCCC3)C2=O)c1 ?
Tau ThT inhib: 12.6µM*; NPSR antag: -6.6%[46.1 µM]; KinaseGlo FLuc: -5.5%; Tau fluor cs: inconclusive; Tau FP inhib: 15.8µM*

How did O=c1[nH]c(CSc2nnc(Nc3ccccc3)s2)nc2ccccc12 do in these assays?
Tau ThT inhib: 2.9%; NPSR antag: -9.8%; Tau fluor cs: -8.3%; Tau FP inhib: -2.4%

What do the screens show for `COCCCNC(=O)c1ccccc1Oc1ccccc1`?
Tau ThT inhib: -8.9%; NPSR antag: -13.2%[46.1 µM]; KinaseGlo FLuc: 1.4%; Tau fluor cs: -2.2%; Tau FP inhib: 4.5%

How did CCOC(=O)c1c(C)[nH]c(C)c1S(=O)(=O)N1CCCC(C(=O)Nc2ccccc2OCC)C1 (stereo not drawn) do in these assays?
Tau ThT inhib: -2.3%; Tau fluor cs: -5.2%; Tau FP inhib: 0.6%

What do the screens show for `COc1cccc(NS(=O)(=O)c2ccc3[nH]c4c(c3c2)CCCCCC4)c1`?
Tau ThT inhib: -4.2%; Tau fluor cs: 7.08µM*[quencher]; Tau FP inhib: -1.0%

Results for CCOc1ccc(N2C(=O)C3Sc4[nH]c(=O)sc4C(/C=C/c4ccccc4)C3C2=O)cc1 (stereo not drawn) ?
Tau ThT inhib: 14.1µM*; NPSR antag: -34.1%; KinaseGlo FLuc: 1.4%; Tau fluor cs: inconclusive; Tau FP inhib: -16.3%

How did C=CCNC(=S)N/N=C/c1ccc(-c2ccc(OC)cc2)o1 do in these assays?
Tau ThT inhib: inconclusive; NPSR antag: -31.4%; KinaseGlo FLuc: -24.4%; Tau fluor cs: 20µM*[quencher]; Tau FP inhib: 9.1%

Results for Cc1ccc2nc(SCC(=O)NCc3cccs3)c(C#N)cc2c1 ?
Tau ThT inhib: 6.5%; NPSR antag: 10µM*; KinaseGlo FLuc: -1.4%; Tau fluor cs: 4.0%; Tau FP inhib: 1.2%

Results for COc1ccc(/C=C/c2cc(OC)c(OC)cc2CC[N+](C)(C)C)cc1 ?
Tau ThT inhib: -13.1%; KinaseGlo FLuc: -3.4%; Tau fluor cs: -11.3%; Tau FP inhib: -3.0%

Results for COc1ccc(NC(=O)Nc2ccccc2C(N)=O)cc1 ?
Tau ThT inhib: 1.9%; NPSR antag: 3.6%; KinaseGlo FLuc: 8.91µM*; Tau fluor cs: 3.8%; Tau FP inhib: 4.1%

Results for Oc1ccc(/C=N/Nc2nc(-c3cccnc3)nc3ccccc23)c(O)c1 ?
Tau ThT inhib: 2.24µM*; NPSR antag: 39.4%; Tau fluor cs: 11.2µM*[quencher]; Tau FP inhib: inconclusive

What do the screens show for `O=c1c2oc3ccccc3c2[nH]c(=S)n1-c1ccc(F)cc1`?
Tau ThT inhib: -17.2%; NPSR antag: 10µM*; KinaseGlo FLuc: 1.0%; Tau fluor cs: -14.9%; Tau FP inhib: -4.7%
